Measured values taken from PubChem BioAssay (EPA / NIEHS).
Records with an inconclusive call do not appear. Active and inactive are the calls of the source. Rule for the calls: active = hit-call score of the fitted dose curve at least 0.9, where 1 is the maximum; inconclusive = response in the unintended direction; inactive = score below 0.9.

Target: Androgen receptor (Homo sapiens) (UniProt P10275)
Assay: ATG_AR_TRANS: Attagene TRANS-FACTORIAL HepG2 Assay for human Androgen Receptor (AR) (AID 2282973)
Conditions: HepG2 Attagene TRANS-FACTORIAL AR reporter transcription
Procedure, shortened: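 HepG2 cells transiently transfected with multiplexed GAL4-UAS reporter units and chimeric NR-Gal4 fusion; 24 h compound exposure. Reporter mRNA measured by RT-PCR, 6-FAM labelling, HpaI digestion and capillary electrophoresis; gain-of-signal fitted relative to DMSO baseline.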

Sequence of Androgen receptor (Homo sapiens) (P10275 whole entry, looked up): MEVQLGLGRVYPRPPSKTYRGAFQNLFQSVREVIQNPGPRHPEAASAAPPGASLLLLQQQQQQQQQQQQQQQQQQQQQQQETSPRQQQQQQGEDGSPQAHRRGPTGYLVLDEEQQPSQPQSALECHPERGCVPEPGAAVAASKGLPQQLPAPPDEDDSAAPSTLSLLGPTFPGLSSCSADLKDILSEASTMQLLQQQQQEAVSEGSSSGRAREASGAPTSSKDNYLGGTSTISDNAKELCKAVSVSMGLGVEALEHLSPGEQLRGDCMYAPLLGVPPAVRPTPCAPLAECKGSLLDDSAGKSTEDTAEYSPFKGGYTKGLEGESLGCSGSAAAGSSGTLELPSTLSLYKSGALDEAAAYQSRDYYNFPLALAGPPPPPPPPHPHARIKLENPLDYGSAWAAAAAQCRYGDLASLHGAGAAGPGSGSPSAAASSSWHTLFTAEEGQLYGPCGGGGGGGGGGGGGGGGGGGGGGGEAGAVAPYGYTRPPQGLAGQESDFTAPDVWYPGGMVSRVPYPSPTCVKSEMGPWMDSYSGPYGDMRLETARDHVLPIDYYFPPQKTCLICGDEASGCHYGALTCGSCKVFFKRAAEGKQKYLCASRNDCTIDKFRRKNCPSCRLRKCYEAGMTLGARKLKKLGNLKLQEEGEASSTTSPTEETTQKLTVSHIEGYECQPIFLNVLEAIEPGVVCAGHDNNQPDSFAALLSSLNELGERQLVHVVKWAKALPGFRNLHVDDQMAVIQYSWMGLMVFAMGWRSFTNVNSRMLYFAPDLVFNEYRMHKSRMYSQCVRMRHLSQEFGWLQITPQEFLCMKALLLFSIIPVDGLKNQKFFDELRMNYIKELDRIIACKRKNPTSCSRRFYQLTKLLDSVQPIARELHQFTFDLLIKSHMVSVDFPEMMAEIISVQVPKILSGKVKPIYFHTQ

Row | Compound | outcome
1 | C=COC(=O)C(C)(C)CCCCCC | inactive
2 | CCOC(=O)[C@@H](C)Oc1ccc(Oc2nc3ccc(Cl)cc3o2)cc1 | inactive
3 | CC1(C)C2=CCCC(C)(C)[C@]23CC[C@H]1C3 | inactive
4 | CCCCCCc1ccc(N)cc1 | inactive
5 | FC(OC(F)(F)C(F)(F)C(F)(F)F)C(F)(F)F (configuration not stated) | inactive
6 | O=[N+]([O-])c1cc(C(F)(F)F)ccc1Cl | inactive
7 | CCCCNc1ccc(NCCCC)c2c1C(=O)c1ccccc1C2=O | inactive
8 | CN(C)CCOC(c1ccccc1)c1ccccc1 | inactive
9 | O=c1cccc[nH]1 | inactive
10 | CSc1ccc(Oc2ccc(S(N)(=O)=O)cc2CN(C)C)cc1C | inactive
11 | CCCc1ccc(OC)cc1 | inactive
12 | C=CC(=O)OCCCCCCOC(=O)C=C | inactive
13 | O=c1cc(-c2ccccc2)oc2ccccc12 | inactive
14 | NC(=O)c1nc(-c2cccc(-c3cc(F)ccc3OCC(F)(F)C(F)(F)F)c2)n[nH]1 | inactive
15 | CC(C)c1ccc2cc(C(C)C)ccc2c1 | inactive
16 | O=C(O)c1cccc(Cl)n1 | inactive
17 | COCc1c(C(C)C)nc(C(C)C)c(/C=C/[C@@H](O)C[C@@H](O)CC(=O)O)c1-c1ccc(F)cc1 | inactive
18 | CC(C)(c1ccc(O)cc1)c1ccc(O)cc1 | inactive
19 | CC1(C)COCN1 | inactive
20 | CN(C)Cc1ccccc1O | inactive
21 | Cc1cccc(C(=O)O)c1 | inactive
22 | Clc1sc(Cl)c(Cl)c1Cl | inactive
23 | CC1(C)C(=O)N(Br)C(=O)N1Br | inactive
24 | Cc1nc(-c2ccc3c(c2)CCN(CCC2CCC(NC(=O)/C=C/c4ccc(F)cc4)CC2)CC3)no1 (configuration not stated) | inactive
25 | CCC(C)(C)c1cc(O)c(C(C)(C)CC)cc1O | inactive
26 | CCN(CC)CCOc1ccc(C(=C(Cl)c2ccccc2)c2ccccc2)cc1 | inactive

Row | Compound | outcome
27 | CCc1c(Br)c(Br)c(Br)c(Br)c1Br | inactive
28 | CCCOC(=O)c1ccc(C(=O)OCCC)nc1 | inactive
29 | CCCCCCCCCCCCOCCO | inactive
30 | Cc1cc(=O)n(-c2ccccc2)n1C | inactive
31 | COC(=O)c1ccc([N+](=O)[O-])cc1 | inactive
32 | O=C(C=C(O)C(F)(F)F)C(F)(F)F | inactive
33 | COc1ccccc1OCC(O)CO (configuration not stated) | inactive
34 | CN(C)c1ccc(C(c2ccccc2)c2ccc(N(C)C)cc2)cc1 | inactive
35 | CCSC(=O)N(CC(C)C)CC(C)C | inactive
36 | COc1ccc2c(c1)c(CC(=O)O)c(C)n2C(=O)c1ccc(Cl)cc1 | inactive
37 | OCc1ccccc1 | inactive
38 | CCCCCCCCCC(=O)O | inactive
39 | O=c1c(-c2ccc(O)cc2)coc2cc(O)cc(O)c12 | inactive
40 | CC(C)CCCC(C)CCO (configuration not stated) | inactive
41 | O=C1OCc2ccccc21 | inactive
42 | CCCCOCCOCCOCc1cc2c(cc1CCC)OCO2 | inactive
43 | N#CSCSc1nc2ccccc2s1 | inactive
44 | CC1(C)CCC(C)(C)c2cc(C(=O)Nc3ccc(C(=O)O)cc3)ccc21 | inactive
45 | O=C1OC(=O)C(F)(F)C1(F)F | inactive
46 | Cc1nn(C)c(Oc2ccccc2)c1C=NOCc1ccc(C(=O)OC(C)(C)C)cc1 | inactive
47 | CCCCCCCCCCOC(=O)c1ccccc1C(=O)OCCCCCCCC | inactive
48 | O=[N+]([O-])c1ccccc1C(F)(F)F | inactive
49 | CCCCCCCC(OC)OC | inactive
50 | O=C(O)Cn1c(=O)n(Cc2ccc(Br)cc2F)c(=O)c2ccc(Cl)cc21 | inactive
51 | C=CCCCCCCCCCCCC | inactive
52 | COCCOCCOC | inactive
